17 compounds from PubChem BioAssay (Tox21) can be followed below.

Structures are written as SMILES. Where “and” joins values, the source holds several entries; their conditions need not be identical. Equal entries are not always repeated. Results filed as inconclusive are left out. A number with no mark means an inactive call. Calls of active or inactive are those of the source. Calls follow the shape of the full dose curve.
Potency is read from the fitted curve at half-maximal effect.

This assay is described as follows: qHTS assay to identify small molecule agonists of the AP-1 signaling pathway - cell viability counter screen (AID 1159525). Also: nearly all actives have a fitted effect of over 55% in size. Particulars: ME-180 (cervical carcinoma) AP-1-bla cells viability, ATP luminescence, 5 h; series mostly up to 76.8 µM; viability change, negative = cytotoxic: at the top concentration. An outline of the steps: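 Luminescent ATP readout (Cell Titer Glo, 30 min RT), normalised to DMSO and tetra n-octyl ammonium bromide controls. Cells were ME-180 AP-1-bla in 0.5% dialyzed FBS Opti-MEM, with a 5 h, 37 °C compound exposure.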
On the technique in general: In qHTS, concentration-response curves come from the screen itself.
As to `Oc1c(Br)c(Br)c(Br)c(Br)c1Br`, the “viability change, negative = cytotoxic” value is -6.55%. As to `Oc1ccc(C(=C(Cl)Cl)c2ccc(O)cc2)cc1`, the “viability change, negative = cytotoxic” value was -14.9%.

For the compound `CC1CCC(C(C)C)C(OC(=O)c2ccccc2N)C1` (configuration not stated), the Potency was 38.4 µM (active). `CN(C)c1ccc(N=Nc2ccccc2)cc1`: the “viability change, negative = cytotoxic” value is 4.07%. Take `CCCCCCCCCCCCCN1CC(C)OC(C)C1` (configuration not stated): the “viability change, negative = cytotoxic” value is 1.19%. Consider `CCc1nn(C)c(C(=O)NCc2ccc(C(C)(C)C)cc2)c1Cl`, for which the Potency is 54.9 µM (active). Same read-out and setting: the result for `CC(C)CC(C)(c1ccc(O)cc1)c1ccc(O)cc1` reads 43.8 µM (active).

As for `CCOCn1c(-c2ccc(Cl)cc2)c(C#N)c(Br)c1C(F)(F)F`, the “viability change, negative = cytotoxic” value was -13.2%. Same read-out and setting: under `CCCSP(=O)(OCC)SCCC` stands -2.69%.

In the case of `CC(C)C1CCC(Cc2ccc(Cl)cc2)C1(O)Cn1cncn1` (configuration not stated), the Potency is 48.5 µM (active). With `O=[N+]([O-])O.O=[N+]([O-])O.[Cd]`, the “viability change, negative = cytotoxic” value is 5.4%. As for `N#CC(Cl)Cl`, the “viability change, negative = cytotoxic” value is 3.42%. Regarding `N#CSCSC#N`, the Potency is 25.1 µM (active) and 21.7 µM (active). Still for that read-out and setting: the result for `CC[C@H](C)[C@H]1O[C@]2(C=C[C@@H]1C)C[C@@H]1C[C@@H](C/C=C(\C)[C@@H](O[C@H]3C[C@H](OC)[C@@H](O[C@H]4C[C@H](OC)[C@@H](O)[C@H](C)O4)[C@H](C)O3)[C@@H](C)/C=C/C=C3\CO[C@@H]4[C@H](O)C(C)=C[C@@H](C(=O)O1)[C@]34O)O2` reads 23 µM (active).

For `Cc1c(Cl)c(=O)oc2cc(OP(=O)(OCCCl)OCCCl)ccc12`, the “viability change, negative = cytotoxic” value was -0.813% [at 35.3 µM].

Turning to `CCN(CC)C(=S)[S-].CCN(CC)C(=S)[S-].[Zn+2]`, the Potency was 12.2 µM (active).

`CC1(c2ccc(Oc3ccccc3)cc2)OC(=O)N(Nc2ccccc2)C1=O` (configuration not stated): the “viability change, negative = cytotoxic” value is -9.65%.
